Experimental data from PubChem BioAssay (NCATS).
Values joined by “and” are separate entries in the source; they are usually repeats but may differ in a detail not shown here. Equal values may be shown once. Records with an inconclusive call do not appear. A call without a number means that no potency is given here. Values without a mark were called inactive. Active and inactive are the calls of the source. The call rests on the fitted dose curve; in most records, active means well fitted inhibition curve with a large enough effect; inconclusive means small, poorly fitted or top-dose-only effect; inactive means flat fitted curve, though single readings scatter.

Columns and labels:
[1] = system: CRL-7250; experiment: Cytotoxic Profiling of Annotated Libraries Using Quantitative High-Throughput Screening (AID 1296008); settings: Five cell lines viability, CellTiter-Glo ATP luminescence, 48-72 h; max response: active compounds read low; further: potency means the concentration at half of the fitted maximal effect
Outline: (§1)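 Cytotoxicity was measured as CellTiter-Glo ATP luminescence, read after 10 min at room temperature. Compound treatment of the cells lasted 48 or 72 hr at 37 degrees Celsius in a qHTS format.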

[2] = system: HaCat; experiment: as above; settings: Five cell lines viability, CellTiter-Glo ATP luminescence, 48-72 h; max response: active compounds read low
Outline: as §1

[3] = system: KB-3-1; experiment: as above; settings: Five cell lines viability, CellTiter-Glo ATP luminescence, 48-72 h; max response: active compounds read low
Outline: as §1

[4] = system: NIH3T3; experiment: as above; settings: Five cell lines viability, CellTiter-Glo ATP luminescence, 48-72 h; max response: active compounds read low
Outline: as §1

[5] = system: HACAT; experiment: qHTS assay to identify novel small-molecules to repurpose for Merkel cell carcinoma treatment (AID 1296009); settings: MCC and control cell lines, CellTiter-Glo viability, 72 h; at 44.8 µM (top of the series) unless noted
Outline: (§2)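 After compound transfer in DMSO, plates were kept 72 hr at 37 degree celsius. Luminescent ATP signal from CellTiter-Glo served as viability measure, normalized against DMSO and no-cell controls.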

[6] = system: MCC-13; experiment: as above; settings: MCC and control cell lines, CellTiter-Glo viability, 72 h; series mostly up to 46 µM
Outline: as §2

[7] = system: MCC-26; experiment: as above; settings: MCC and control cell lines, CellTiter-Glo viability, 72 h; series mostly up to 46 µM
Outline: as §2

[8] = system: MKL-1; experiment: as above; settings: MCC and control cell lines, CellTiter-Glo viability, 72 h; series mostly up to 46 µM
Outline: as §2

[9] = system: MKL-2; experiment: as above; settings: MCC and control cell lines, CellTiter-Glo viability, 72 h; series mostly up to 46 µM
Outline: as §2

[10] = system: UISO; experiment: as above; settings: MCC and control cell lines, CellTiter-Glo viability, 72 h; series mostly up to 46 µM
Outline: as §2

[11] = system: WaGa; experiment: as above; settings: MCC and control cell lines, CellTiter-Glo viability, 72 h; series mostly up to 46 µM
Outline: as §2

[12] = system: HEK293; experiment: Cytotoxic Profiling of Annotated Libraries Using Quantitative High-Throughput Screening (AID 1296008); settings: Five cell lines viability, CellTiter-Glo ATP luminescence, 48-72 h; max response: active compounds read low; further: potency means the concentration at half of the fitted maximal effect
Outline: as §1

[13] = system: NIH3T3; experiment: qHTS assay to identify novel small-molecules to repurpose for Merkel cell carcinoma treatment (AID 1296009); settings: MCC and control cell lines, CellTiter-Glo viability, 72 h; at 44.8 µM (top of the series) unless noted
Outline: as §2

[14] = system: SC27B; experiment: qHTS profiling for inhibitors of Plasmodium falciparum proliferation (AID 504749); further: potency means the concentration at half of the fitted maximal effect; settings: P. falciparum in erythrocytes, SYBR Green DNA, 72 h; series mostly up to 28.7 µM
Outline: (§3)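 Three-day growth assay of blood-stage parasites in erythrocytes (0.3% parasitemia, 2.5% hematocrit) at 37 C, 5% CO2, quantified by SYBR Green DNA staining after overnight detergent lysis.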

[15] = system: TAB109; experiment: as above; settings: P. falciparum in erythrocytes, SYBR Green DNA, 72 h; series mostly up to 28.7 µM
Outline: as §3

[16] = system: TAB113; experiment: as above; settings: P. falciparum in erythrocytes, SYBR Green DNA, 72 h; series mostly up to 28.7 µM
Outline: as §3

[17] = system: TAB165; experiment: as above; settings: P. falciparum in erythrocytes, SYBR Green DNA, 72 h; series mostly up to 28.7 µM
Outline: as §3

[18] = system: CRL-7250; experiment: qHTS assay to identify novel small-molecules to repurpose for Merkel cell carcinoma treatment (AID 1296009); settings: MCC and control cell lines, CellTiter-Glo viability, 72 h; at 44.8 µM (top of the series) unless noted
Outline: as §2

[19] = system: HEK293T; experiment: as above; settings: MCC and control cell lines, CellTiter-Glo viability, 72 h; at 44.8 µM (top of the series) unless noted
Outline: as §2

[20] = system: W2; experiment: qHTS profiling for inhibitors of Plasmodium falciparum proliferation (AID 504749); further: potency means the concentration at half of the fitted maximal effect; settings: P. falciparum in erythrocytes, SYBR Green DNA, 72 h; series mostly up to 28.7 µM
Outline: as §3
Further: nearly all actives have a fitted effect of over 60% in size.

CC(Cc1ccccc1)NCCn1cnc2c1c(=O)n(C)c(=O)n2C (stereo not drawn)
max response [1]: 2.38% | outcome [2]: inactive | max response [3]: 0.853% | max response [4]: -0.181% | outcome [5]: inactive [at 92 µM] | outcome [6]: inactive | Potency [7]: inactive | Potency [8]: inactive | Potency [9]: inactive | Potency [10]: inactive | Potency [11]: inactive

c1ccc(N2CCNCC2)cc1
max response [1]: 4.63% | max response [12]: -4.08% | outcome [2]: inactive | outcome [4]: inactive | outcome [5]: inactive | outcome [6]: inactive | Potency [7]: inactive | Potency [8]: inactive | Potency [9]: inactive | outcome [13]: inactive | Potency [10]: inactive | Potency [11]: inactive

CCCCCCCCCC(=O)O[C@H]1CC[C@H]2[C@@H]3CCC4=CC(=O)CC[C@@H]4[C@H]3CC[C@]12C
Potency [14]: inactive | Potency [15]: inactive | Potency [16]: inactive | Potency [17]: inactive | outcome [1]: inactive | max response [2]: 4.55% | max response [3]: -10.4% | max response [4]: -3.4% | outcome [18]: inactive | outcome [6]: inactive | Potency [7]: inactive | Potency [8]: inactive | Potency [9]: inactive | Potency [10]: inactive

CN1C(=O)CCS(=O)(=O)C1c1ccc(Cl)cc1 (stereo not drawn)
Potency [14]: inactive | Potency [15]: inactive | Potency [16]: inactive | Potency [17]: inactive | max response [1]: -0.906% and -1.81% | outcome [2]: inactive | max response [3]: -6.09% and -6.07% | max response [4]: 2.05% and -20.3% | outcome [5]: inactive | outcome [19]: inactive | outcome [6]: inactive | Potency [7]: inactive | Potency [8]: inactive | Potency [9]: inactive | Potency [10]: inactive | Potency [11]: inactive

CCN(CC)C(=O)[C@@H]1C=C2c3cccc4[nH]cc(c34)C[C@H]2N(C)C1
max response [1]: -10.2% | Potency [12]: 80 µM (active) | max response [2]: 1.44% | max response [3]: 1.43% and -14.9% | outcome [6]: inactive | Potency [7]: inactive

Nc1ccc([As](=O)(O)O)cc1
Potency [14]: inactive | Potency [15]: inactive | Potency [16]: inactive | Potency [17]: inactive | max response [1]: 1.05% | max response [12]: -6.15% | max response [2]: -3.33% | max response [3]: -4.72% | outcome [4]: inactive | outcome [6]: inactive | Potency [8]: inactive | Potency [9]: inactive | outcome [13]: inactive | Potency [10]: inactive | Potency [11]: inactive

CC(=O)C1CCOC1=O (stereo not drawn)
outcome [1]: inactive | outcome [12]: inactive | outcome [2]: inactive | outcome [4]: inactive | outcome [18]: inactive | outcome [5]: inactive | outcome [19]: inactive | outcome [6]: inactive | Potency [8]: inactive | Potency [9]: inactive | outcome [13]: inactive | Potency [10]: inactive | Potency [11]: inactive

CC(C)(C)NCC(O)c1ccccc1Cl (stereo not drawn)
Potency [20]: 6.01 µM (active) | max response [1]: -15.1% | max response [12]: -2.46% | max response [2]: -8.54% | max response [3]: 2.34% | max response [4]: -6.71% | outcome [6]: inactive | Potency [8]: inactive | Potency [9]: inactive | Potency [10]: inactive | Potency [11]: inactive
